Test results from PubChem BioAssay.
Activity calls are given as the source filed them. No rule for the calls is given here.

target: Lethal factor (Bacillus anthracis) (UniProt P15917); assay: Lethal factor protease inhibitors, Bacillus anthracis, multiplex microsphere cleavage assay, validation set (AID 588461); details: flow cytometry, at 10 µM, stronger effect = higher value

| SMILES | inhibition |
| --- | --- |
| COc1ccccc1OCC(O)COC(N)=O (stereo not given) | -6.8% (inactive) |
| O=C(NCCC(c1ccccc1)c1ccco1)c1cccs1 (stereo not given) | 3% (inactive) |
| CC1(c2ccccc2)CC(C)(C)N2C(=O)C(=O)c3cccc1c32 (stereo not given) | -0.4% (inactive) |
| NC[C@H]1O[C@H](O[C@H]2[C@H](O)[C@@H](O[C@H]3O[C@H](CO)[C@@H](O)[C@H](N)[C@H]3O)[C@H](N)C[C@@H]2N)[C@H](N)C[C@@H]1O | -1.8% (inactive) |
| O=C(O)CCCCCCNC(=O)c1cncc(O)c1 | 7.5% (inactive) |
| Cc1ccc2nc(N=C(N)N)nc(C)c2c1 | -12.1% (inactive) |
| COc1ccc2cc(CCC(C)=O)ccc2c1 | 6.3% (inactive) |
| O=c1ccn([C@@H]2O[C@H](CO)[C@@H](O)[C@H]2O)c(=O)[nH]1 | 1.9% (inactive) |
| COC(=O)c1ccc(CC(=O)c2ccc(O)cc2O)o1 | -5.4% (inactive) |
| Cc1cn([C@H]2C[C@H](N=[N+]=[N-])[C@@H](CO)O2)c(=O)[nH]c1=O | -2.8% (inactive) |
| COc1ccc(C2CC(c3c(O)cc(C)oc3=O)=NCCS2)c(OC)c1 (stereo not given) | 4.3% (inactive) |
| COc1ccc(-c2c(NC(=O)c3ccco3)n(C)c3ccccc3c2=O)cc1 | -0.7% (inactive) |
| N/C(Cc1ccc(Cl)cc1Cl)=N\OC(=O)c1ccc(Br)o1 | -7.4% (inactive) |
| CN1CCCN(C(c2ccccc2)c2ccc(Cl)cc2)CC1 (stereo not given) | -8.8% (inactive) |
| CC(C)(C)C(=O)N1CCCC1C(=O)O (stereo not given) | -0.9% (inactive) |
